# According to PubChem BioAssay (NCATS):
# Results filed as inconclusive are left out. A call without a number means that no potency is given here. Calls of active or inactive are those of the source. Calls follow the shape of the dose curve; as a rule, active = well fitted curve in the direction sought with a large enough effect; inconclusive = small, poorly fitted or top-dose-only effect, or another doubt; inactive = no such curve, though single readings can be large; an effect the other way counts as inactive or inconclusive.
# Test system: WaGa
# Experiment: qHTS assay to identify novel small-molecules to repurpose for Merkel cell carcinoma treatment (AID 1296009); also: nearly all actives have a fitted effect of over 60% in size; also: potency is read from the fitted curve at half-maximal effect
# Conditions: MCC and control cell lines, CellTiter-Glo viability, 72 h; series mostly up to 46 µM
# Summary of the method: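 Cell viability, measured as CellTiter-Glo luminescence, was normalized between DMSO and no-cell wells. The cells had been exposed to 8- or 11-point compound dilutions for 72 hr at 37 degree celsius.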
row,SMILES,Potency
1,NC[C@H]1O[C@H](O[C@@H]2[C@@H](O)[C@@H](O[C@H]3O[C@H](CO)[C@@H](O)[C@H](N)[C@@H]3O)[C@H](N)C[C@@H]2N)[C@H](O)[C@@H](O)[C@H]1O,inactive
2,CC(=O)O[C@]1(C(C)=O)CC[C@H]2[C@@H]3C=C(Cl)C4=CC(=O)[C@@H]5C[C@H]5[C@]4(C)[C@@H]3CC[C@@]21C,inactive
3,CON(C)C(=O)N1N=C(c2cc(F)ccc2F)S[C@]1(CCCN)c1ccccc1,inactive
4,OC[C@H]1O[C@@H](O[C@H]2[C@@H](O)[C@@](O)(CO)O[C@@H]2CO)[C@H](O)[C@@H](O)[C@@H]1O,inactive
5,COc1cc(F)c(C(C)C)cc1-c1ccc(C(F)(F)F)cc1CN1C(=O)O[C@H](c2cc(C(F)(F)F)cc(C(F)(F)F)c2)[C@@H]1C,inactive
6,CCCC1OC2C[C@@H]3[C@H]4CCC5=CC(=O)C=C[C@]5(C)[C@H]4C(O)C[C@]3(C)[C@]2(C(=O)CO)O1 (stereo partly specified),inactive
7,COc1cc(CNC(=O)CCCCC=CC(C)C)ccc1O,inactive
8,C#CCN(C)CC1=Cc2ccccc2Oc2ccccc21,inactive
9,O=c1[nH]c(=O)n([C@H]2C[C@@H](O)[C@@H](CO)O2)cc1I,inactive
10,CNC(=O)[C@H](CC1=CN=C2C=CCC=C12)NC(=O)[C@@H](CC(=O)NO)CC(C)C,296 nM (active)
11,Cc1c(C(=O)Nc2ccc(N3C[C@@H](C)O[C@@H](C)C3)nc2)cccc1-c1ccc(OC(F)(F)F)cc1,inactive
12,Nc1ncnc2c1c(-c1cccc(OCc3ccccc3)c1)cn2C1CC(CN2CCC2)C1 (stereo unspecified),inactive
13,Cc1cc(C(C)Nc2ccccc2)c2nc(N3CCOCC3)cc(=O)n2c1 (stereo unspecified),inactive
14,CSc1cccc(Nc2ncc3cc(-c4c(Cl)cccc4Cl)c(=O)n(C)c3n2)c1,inactive
15,CN1CCN(c2cccc(Nc3nc4c(-c5ccc(S(C)(=O)=O)cc5)cccn4n3)c2)CC1,inactive
16,CCC(=O)OCC(=O)[C@@]1(OC(=O)CC)[C@@H](C)C[C@@H]2[C@H]3CCC4=CC(=O)C=C[C@]4(C)[C@@]3(F)[C@@H](O)C[C@@]21C,inactive
17,CC(C)C[C@@H](N)[C@H](O)C(=O)N[C@H](C(=O)N[C@H](C(=O)N[C@@H](CC(=O)O)C(=O)O)C(C)C)C(C)C,inactive
18,C[C@@H](O[C@H]1OCCN(Cc2n[nH]c(=O)[nH]2)[C@@H]1c1ccc(F)cc1)c1cc(C(F)(F)F)cc(C(F)(F)F)c1,inactive
19,CC(C)(C)c1nc(-c2cccc(NS(=O)(=O)c3c(F)cccc3F)c2F)c(-c2ccnc(N)n2)s1,inactive
20,CNC(=O)c1cc(COc2nnc(Nc3ccc(Cl)cc3)c3ccoc23)ccn1,inactive
21,CCNC(=O)CCCC=CC[C@@H]1[C@H](C=CC(O)CCc2ccccc2)[C@@H](O)C[C@@H]1O (stereo partly specified),inactive
22,CC(C)[C@H](O)C(=O)N[C@@H](C)C(=O)N[C@@H]1C(=O)N(C)CCc2ccccc21,inactive
23,CN1CC(=O)NC1=NC(=O)Nc1cccc(Cl)c1,inactive
24,CCCCCOC(=O)Nc1nc(=O)n([C@@H]2O[C@H](C)[C@@H](O)C2O)cc1F (stereo partly specified),inactive
25,O=C1Nc2ccc(I)cc2C1=Cc1cc(Br)c(O)c(Br)c1,inactive
26,O=S(=O)(O)c1ccc2cc(N=Nc3cc(S(=O)(=O)O)c4cccnc4c3O)ccc2c1,inactive
27,N#Cc1ccc(Oc2ccc3c(c2)COB3O)cc1,inactive
28,COc1cc2c(cc1OC)CC(=O)N(CCCN(C)C[C@H]1Cc3cc(OC)c(OC)cc31)CC2,inactive
29,OC[C@H]1O[C@@H](OCCc2ccc(O)cc2)[C@H](O)[C@@H](O)[C@H]1O,inactive

# Test system: C33A
# Experiment: Primary qHTS to identify gynecologic anti-cancer compounds using libraries of approved drugs and bioactive compounds (AID 1345084); also: nearly all actives have a fitted effect of over 55% in size
# Conditions: Gynecologic cancer cell panel viability, ATPlite luminescence, 48 h; series mostly up to 57.5 µM
# Summary of the method: (§1)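 Cytotoxicity screen measuring ATP content by luciferase luminescence. Each compound is applied at five concentrations for 48 h at 37 C with 5% CO2.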
row,SMILES,Potency
1,CCc1cccc(CC)c1NC(=O)N1Cc2[nH]nc(NC(=O)c3ccc(N4CCN(C)CC4)cc3)c2C1,inactive
2,Cc1c(C(=O)Nc2ccc(N3C[C@@H](C)O[C@@H](C)C3)nc2)cccc1-c1ccc(OC(F)(F)F)cc1,inactive
3,Cc1cc(C(C)Nc2ccccc2)c2nc(N3CCOCC3)cc(=O)n2c1 (stereo unspecified),inactive
4,CN1CCN(c2cccc(Nc3nc4c(-c5ccc(S(C)(=O)=O)cc5)cccn4n3)c2)CC1,inactive
5,O[C@@H](COc1cccc2ncccc12)CN1CCN(C2c3ccccc3[C@@H]3[C@H](c4ccccc42)C3(F)F)CC1 (stereo partly specified),inactive
6,N#CC1(c2cccc(C(=O)Nc3cc(Oc4ccc5nc(NC(=O)C6CC6)sc5n4)ccc3F)c2Cl)CC1,inactive
7,O=S(=O)(O)c1ccc2cc(N=Nc3cc(S(=O)(=O)O)c4cccnc4c3O)ccc2c1,inactive
8,CCN(CCO)CCCOc1ccc2c(Nc3cc(CC(=O)Nc4cccc(F)c4)[nH]n3)ncnc2c1,inactive
9,N#Cc1ccc(Oc2ccc3c(c2)COB3O)cc1,inactive
10,OC[C@H]1O[C@@H](OCCc2ccc(O)cc2)[C@H](O)[C@@H](O)[C@H]1O,inactive

# Test system: CAOV3
# Experiment: as above
# Conditions: Gynecologic cancer cell panel viability, ATPlite luminescence, 48 h; series mostly up to 57.5 µM
# Summary of the method: as §1
row,SMILES,Potency
1,Cc1c(C(=O)Nc2ccc(N3C[C@@H](C)O[C@@H](C)C3)nc2)cccc1-c1ccc(OC(F)(F)F)cc1,inactive
2,CN1CCN(c2cccc(Nc3nc4c(-c5ccc(S(C)(=O)=O)cc5)cccn4n3)c2)CC1,inactive
3,CC(C)(C)c1nc(-c2cccc(NS(=O)(=O)c3c(F)cccc3F)c2F)c(-c2ccnc(N)n2)s1,inactive
4,O[C@@H](COc1cccc2ncccc12)CN1CCN(C2c3ccccc3[C@@H]3[C@H](c4ccccc42)C3(F)F)CC1 (stereo partly specified),inactive
5,CCN(CCO)CCCOc1ccc2c(Nc3cc(CC(=O)Nc4cccc(F)c4)[nH]n3)ncnc2c1,inactive
6,N#Cc1ccc(Oc2ccc3c(c2)COB3O)cc1,inactive
7,OC[C@H]1O[C@@H](OCCc2ccc(O)cc2)[C@H](O)[C@@H](O)[C@H]1O,inactive
